Bioassay records (PubChem BioAssay)
Akt phos inh: Akt phosphorylation inhibition | Neuro2A IGF-stimulated pAkt S473 HTRF, 20 min; active compounds read low | activity change, % for hits at 50 µM | 360,000 tested, 0.32% active; in the data active = activity change below about -80%; inconclusive = mostly about -51% to -80%
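Single-point screen (50 µM final compound) in Neuro2A cells stimulated 20 min with 6 nM IGF at 37 deg C. After lysis, Ser473-phosphorylated Akt read by HTRF (ex 330 nm, em 615/665 nm) as the 665/615 ratio.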
BRCA1 expr up: activators of BRCA1 expression. MCF7-BRCA1-FFLuc reporter, luminescence, 48 h; response scale: scaled: vehicle 0%, 10 µM genistein 100%. Potency, µM (highest dose often 46.1 µM), actives largely listed as activators. 380,000 tested, 1.1% active; note: nearly all actives have a fitted effect of over 80% in size
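First, MCF7-BRCA1-FFLuc cells (2000/well) attach for 2 h; next, compounds are pin-added and incubated 48 h at 37 °C; finally, luciferase reagent is added and luminescence read after 15 min.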
MmCpn inh: inhibitors of Methanococcus maripaludis chaperonin TRiC (MmCpn). purified Mm-Cpn ATPase, ADP Transcreener TR-FRET. Potency, µM (top dose mostly 76.9 µM), actives largely listed as inhibitors. 330,000 tested, 0.031% active; note: nearly all actives have a fitted effect of over 80% in size
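Compound-treated chaperonin, 25 nM final, turns over 10 uM ATP at 37°C for 30 min following a 10 min preincubation; ADP generated competes with ADP-d2 for Eu-cryptate antibody, lowering FRET.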
AT treatment: potential ataxia-telangiectasia treatment; F2112 A-T fibroblasts, KAP-1 phosphorylation AlphaLISA; neocarzinostatin DNA damage 30 min before lysis; Potency, µM (top dose mostly 57.5 µM), actives largely listed as activators; 320,000 tested, 0.19% active; note: nearly all actives have a fitted effect of over 45% in size
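hTERT-immortalized A-T patient fibroblasts (F2112), 500 cells/well in OPTI-MEM, 1% FBS, got compounds for 60 min, then NCS for 30 min at 37C. Lysates were then assayed for phospho-KAP-1 by AlphaLISA (anti-pKAP1 donor, anti-KAP1 acceptor beads), 6 hr at 25C.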
CCT modulator: modulators of cytosolic chaperonin (CCT/TRiC) activity. purified chaperonin ATPase assay, HTRF ADP detection, 30 min. activity change, % (test concentration not listed), hits read low. 360,000 tested, 0.3% active. AID 651819; in the data active = activity change below about -30%
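Nucleotide hydrolysis assay: TRiC at 20–40 nM final (set by batch activity) with 10 uM ATP, 30 min at 37 °C, in presence of 76 uM compound. Detection by competitive ADP HTRF, 30 min ambient.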
A number is an active result; i = inactive; ? = inconclusive; nt = not tested or not shown; [ ] = another dose, or the depositor's remark. A selection: hits, their analogues and other compounds. The true share with any hit is near 1.8%. Unless noted, calls come from the whole dose curve; as a rule, active = well fitted curve in the direction sought with a large enough effect; inconclusive = small, poorly fitted or top-dose-only effect, or another doubt; inactive = no such curve, though single readings can be large; an effect the other way counts as inactive or inconclusive.

SMILES | Akt phos inh | BRCA1 expr up | MmCpn inh | AT treatment | CCT modulator
CCOC(=O)c1ccc(NC(=O)Nc2ccc3snnc3c2)cc1 | nt | i | nt | nt | nt
Cc1ccc(C)c(S(=O)(=O)NCCN2CCOCC2)c1 | i | i | i | i | -31.3
O=C(OCC(=O)N1CCCC1)c1ccccc1O | i | 20µM | i | i | i
CC(C)(C)c1ccc(OCC(O)CN2CCN(C(=O)c3ccccc3)CC2)cc1 (stereo not given) | i | i | i | i | i
Clc1ccc(OCc2nnc(-c3ccccc3Br)o2)c(Cl)c1 | i | 3.2µM | i | i | i
CC(=O)Nc1ccc(NC(=O)c2ccccc2Sc2ccc([N+](=O)[O-])cc2Cl)cc1 | i | i | i | i | -34
Cc1cc(=O)[nH]c(SCn2nnc3ccccc3c2=O)n1 | -99% | i | i | i | i
CCc1ccc(NC(=O)Cn2c(=O)n(Cc3ccc(C)cc3)c(=O)c3cccnc32)cc1 | nt | i | nt | nt | nt
CCCCCc1cc[n+](CC(=O)c2ccccc2)cc1 | nt | i | nt | nt | nt
COc1ccc(NC(=O)CSc2nnc(-c3cccs3)n2-c2ccccc2)cc1 | -107% | i | i | i | i
CCN(CC)CC(=O)Nc1scc2c1c(=O)oc1ccccc12 | i | 11µM | i | i | i
COc1ccc(OC(=O)c2cnn(-c3ccccc3)c2C)cc1 | i | 10µM | i | i | i
Cc1ccc(SCn2nnc3ccccc3c2=O)c(C)c1 | i | 13µM | i | i | i
COC(=O)/C(=C\C(=O)c1ccccc1)Nc1cccc(C(F)(F)F)c1 | i | 10µM | ? | i | i
CC1(C(=O)NS(=O)(=O)c2ccccc2Cl)CCN1C(=O)Cc1cccc2ccccc12 (stereo not given) | i | i | nt | nt | i
N#CC(C(=O)NCc1ccccc1)c1nc2ccccc2nc1N1CCCC1 (stereo not given) | -84% | i | i | i | i
C(=C\c1ccco1)/C1=NN(c2ccccc2)C(c2ccco2)C1 (stereo not given) | i | i | i | 31.6µM | i
CC(C)(CNS(C)(=O)=O)SCc1ccc(Cl)cc1 | i | i | i | i | i
CCOC(=O)C1CCCN(C(=O)c2ccc3nc(-c4ccc(OC)c(OC)c4)c(-c4ccc(OC)c(OC)c4)nc3c2)C1 (stereo not given) | i | i | i | i | i
O=C1CCCC2=C1C(Cc1ccccc1)C1=C(CCCC1=O)O2 | -118% | i | i | i | i
COc1ccc(NC(=O)CSc2nnc(CCC(=O)O)c(=O)n2N)cc1 | i | i | i | i | -56
Cc1cccc(C(C)(C)C)c1OCCCCN1CCCC1 | i | i | i | nt | -59
CCOC(=O)c1c(NC(=S)Nc2ccccc2)sc2c1CC(C)(C)SC2 | i | i | 50µM | i | i
Cc1ccc(-c2cc(C(=O)Nc3ccc4c(c3)OCCO4)c3ccccc3n2)cc1 | nt | i | i | i | -32.9
CCOc1ccc(NC2=C(Cl)C(=O)N(C3CCCCC3)C2=O)cc1 | i | i | i | i | -32
SMILES | Akt phos inh | BRCA1 expr up | MmCpn inh | AT treatment | CCT modulator
COc1ccc(C(=O)c2ccc(OC)cc2O)c(O)c1 | i | 10µM | i | i | i
O=C(Nc1ccc2c(c1)OCO2)c1cc(-c2cccnc2)nc2ccccc12 | i | i | i | i | i
O=C(Cn1c(=O)n(Cc2ccc(F)cc2)c(=O)c2sc3ccccc3c21)Nc1ccc(F)cc1F | nt | i | nt | nt | nt
COc1cc2c(NC3CCN(C)CC3)nc(N3CCCCC3)nc2cc1OCCOCCN(C)C | nt | i | nt | nt | nt
CC(C)N1CC(O)=C(c2nc3ccccc3[nH]2)C1=N | i | 8.9µM | i | i | i
Cc1cc(C)cc(N2C(=O)C3C4C=CC(C4)C3C2=O)c1 (stereo not given) | -104.5% | i | i | i | i
O=C(Cc1cccs1)NCc1ccccc1F | i | i | i | i | i
O=C(Nc1sc(-c2ccccc2)cc1C(=O)O)c1ccccc1 | i | 11µM | i | i | i
O=[N+]([O-])c1ccc2nc(-c3ccncc3)[nH]c2c1 | i | ? | i | i | i
Cc1ccc2c(C(=O)CNc3nccs3)c[nH]c2c1 | nt | i | nt | nt | nt
CN(C(=O)NC1CCCCC1)[C@H]1C[C@H]2c3[nH]c4ccccc4c3CCN2C(=O)[C@H]1CO | i | i | nt | nt | -57
COc1cc(CNC(=O)C2CCC(=O)N(C3CCCCCC3)C2)cc(OC)c1 (stereo not given) | i | i | i | i | i
OCC(O)C[n+]1cccc(Br)c1 (stereo not given) | nt | i | nt | nt | nt
CCOC(=O)c1cnn2c(C)cc(-c3ccc(F)cc3)nc12 | i | 2.82µM | i | i | i
O=C(O)c1ccc(-c2ccc(Cl)cc2Cl)o1 | i | i | i | i | i
O=C(Nc1nc(-c2ccc3ccccc3c2)cs1)C1CCN(S(=O)(=O)c2cccs2)CC1 | i | i | i | i | -51.4
Cc1cc(C(=O)NCc2csc(-c3ccccc3)n2)no1 | i | 10µM | i | i | i
Cc1c(C#N)c2ncnc(N)c2n1-c1ccccc1 | -103.7% | i | i | i | i
O=C(Cc1cccs1)N/N=C/C(Br)=C/c1ccccc1 | i | 5.01µM | i | i | i
Cc1ccc(OCCSCc2nc3ccccc3[nH]2)cc1 | -98% | i | i | i | i
Cc1cc(C(=O)N/N=C/c2cccc([N+](=O)[O-])c2)c(C)n1-c1ccccc1 | i | i | i | i | i
Cc1ccc(-n2nnc3ccccc3c2=O)cc1C | i | 4.47µM | i | i | i
COc1ccc2nc(N3CCC(O)CC3)c(C#N)cc2c1 | i | i | i | nt | i
CCc1ccc2nc(N3CCN(C)CC3)c(C#N)cc2c1 | i | i | i | i | -49.4
COC(=O)[C@H](Cc1ccccc1)NC(=O)NCc1cccs1 | -94% | i | i | i | i
SMILES | Akt phos inh | BRCA1 expr up | MmCpn inh | AT treatment | CCT modulator
O=C(CSc1nnc(-c2cccc(Cl)c2)o1)Nc1ccc2c(c1)OCCO2 | i | 7.9µM | i | i | i
CCSc1nnc(NC(=O)/C=C/c2ccco2)s1 | i | i | i | i | i
COc1ccccc1N1CCN(C(=O)CNC(=O)c2cn(-c3ccccc3OC)c(=O)c3ccccc23)CC1 | i | i | i | i | i
O=C(Nn1cnc2ccccc2c1=O)c1ccc(Br)cc1 | i | i | i | i | i
Fc1ccc(C2=Nc3cccc4cccc(c34)N2)cc1 | i | i | i | i | i
Fc1ccccc1CSc1nnc(-c2cccnc2)o1 | i | 7.08µM | i | i | i
